Reference: PubChem BioAssay (NCATS)
Inconclusive results are not listed. A call without a number means that no potency is given here. Calls of active or inactive are those of the source. Calls come from the whole dose curve; as a rule, active = well fitted curve in the direction sought with a large enough effect; inconclusive = small, poorly fitted or top-dose-only effect, or another doubt; inactive = no such curve, though single readings can be large; an effect the other way counts as inactive or inconclusive.

test: qHTS assay to identify small molecule inhibitors of chordoma cells - UCH-1 (AID 1259355); conditions: UCH-1 chordoma viability, CellTiter-Glo, 48 h, combination; series mostly up to 46.1 µM; note: nearly all actives have a fitted effect of over 55% in size; note: potency is the fitted concentration of half-maximal effect
Procedure, shortened: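 Cells (800/well) were seeded and left overnight at 37 C, 5% CO2, then treated with drugs at 15 concentrations plus a combination mix of auranofin, camptothecin, doxorubicin, rubitecan and topotecan. Viability after 48hr was read by CellTiter-Glo luminescence.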

Compound | Potency
C[C@]12C=CC(=O)C=C1CC[C@@H]1[C@@H]2CC[C@@]2(C)[C@H]1CC[C@]2(C)O | inactive
CCS(=O)(=O)C(C)(C)S(=O)(=O)CC | inactive
CN1C[C@@H](NS(=O)(=O)N(C)C)C[C@@H]2c3cccc4c3c(cn4C)C[C@H]21 | inactive
CCOC(=O)NC(O)C(Cl)(Cl)Cl (stereo not drawn) | inactive
CCN(CC)C(C)C(=O)c1ccccc1 (stereo not drawn) | inactive
CNC(=O)NC(O)C(Cl)(Cl)Cl (stereo not drawn) | inactive
Cc1ncc2n1-c1ccc(Cl)cc1C(c1ccccc1F)=NC2 | inactive
CC(C)(O)C(Cl)(Cl)Cl | inactive
CC(C)[N+](C)(CCC(C(N)=O)(c1ccccc1)c1ccccc1)C(C)C | inactive
Cc1c(Cl)c(=O)oc2cc(OP(=O)(OCCCl)OCCCl)ccc12 | inactive
CCCC(C)C1(CC)C(=O)N=C(S)NC1=O (stereo not drawn) | inactive
C=CCN1CC[C@]23CCCC[C@H]2[C@H]1Cc1ccc(O)cc13 | inactive
CN1C(=O)[C@@H](NC(=O)c2cc3ccccc3[nH]2)N=C(c2ccccc2)c2ccccc21 | inactive
CCC1(c2ccccc2)CCC(=O)NC1=O (stereo not drawn) | inactive
COCC(=O)N(c1c(C)cccc1C)C(C)C(=O)OC (stereo not drawn) | inactive
c1cc2c(c(N3CCNCC3)c1)OCCO2 | inactive
CC(Cc1ccccc1)NCc1ccccc1Cl (stereo not drawn) | inactive
NCc1cccnc1 | inactive
COP(=S)(OC)Oc1ccc(Sc2ccc(OP(=S)(OC)OC)cc2)cc1 | inactive
C#C[C@]1(O)C=C[C@H]2[C@@H]3CCC4=CC(=O)CC[C@@H]4[C@H]3CC[C@@]21CC | inactive

Compound | Potency
CCC(=O)O[C@H]1CC[C@H]2[C@@H]3CCC4=CC(=O)CC[C@]4(C)[C@H]3CC[C@]12C | inactive
Oc1ccc2[nH]cc(CCCCN3CC=C(c4ccccc4)CC3)c2c1 | inactive
CC[n+]1c(-c2ccccc2)c2cc(N)ccc2c2ccc(N)cc21 | 7.94 µM (active)
COP(=O)(OC)OC=C(Cl)Cl | inactive
NC(=O)OCCCc1ccccc1 | inactive
O=C(NC(=O)c1c(F)cccc1F)Nc1cc(Cl)c(OC(F)(F)C(F)C(F)(F)F)cc1Cl (stereo not drawn) | inactive
O=C(O)c1nn(Cc2ccc(Cl)cc2Cl)c2ccccc12 | inactive
O=C(CCCN1CCC(n2c(=O)[nH]c3ccccc32)CC1)c1ccc(F)cc1 | inactive
Clc1ccc(CSC(Cn2ccnc2)c2ccc(Cl)cc2Cl)cc1 (stereo not drawn) | inactive
C=CCOC(Cn1ccnc1)c1ccc(Cl)cc1Cl (stereo not drawn) | inactive
CCNc1nc(Cl)nc(NCC)n1 | inactive
C#C[C@]1(O)CC[C@H]2[C@@H]3CCC4=CC(=O)CCC4=C3C=C[C@@]21CC | inactive
CCN(CC)CCOC(=O)C(C)(c1ccccc1)c1ccccc1 | inactive
C[C@@H]1CC[C@H]2[C@@H](C)C(=O)O[C@@H]3O[C@@]4(C)CC[C@@H]1[C@]32OO4 | inactive
C[C@H]1C(=O)O[C@@H]2CCN3CC=C(COC(=O)[C@](C)(O)[C@]1(C)O)[C@H]23 | inactive
CCN(Cc1ccc(Cl)nc1)/C(=C/[N+](=O)[O-])NC | inactive
O=C1NCN(c2ccccc2)C12CCN(CCCOc1ccc(F)cc1)CC2 | inactive
CC[C@]1(O)CC[C@H]2[C@@H]3CCC4=CCCC[C@@H]4[C@H]3CC[C@@]21C | inactive
CC1=C2[C@H]3OC(=O)[C@@H](C)[C@@H]3CC[C@@]2(C)C=CC1=O | inactive

test: qHTS assay to identify small molecule inhibitors of chordoma cells - UCH-2 (AID 1259356); conditions: UCH-2 chordoma viability, CellTiter-Glo ATP luminescence, 48 h; series mostly up to 46.1 µM

Compound | Potency
C[C@]12C=CC(=O)C=C1CC[C@@H]1[C@@H]2CC[C@@]2(C)[C@H]1CC[C@]2(C)O | inactive
CCS(=O)(=O)C(C)(C)S(=O)(=O)CC | inactive
CN1C[C@@H](NS(=O)(=O)N(C)C)C[C@@H]2c3cccc4c3c(cn4C)C[C@H]21 | inactive
CCOC(=O)NC(O)C(Cl)(Cl)Cl (stereo not drawn) | inactive
CCN(CC)C(C)C(=O)c1ccccc1 (stereo not drawn) | inactive
CNC(=O)NC(O)C(Cl)(Cl)Cl (stereo not drawn) | inactive
Cc1ncc2n1-c1ccc(Cl)cc1C(c1ccccc1F)=NC2 | inactive
CC(C)(O)C(Cl)(Cl)Cl | inactive
CC(C)[N+](C)(CCC(C(N)=O)(c1ccccc1)c1ccccc1)C(C)C | inactive
Cc1c(Cl)c(=O)oc2cc(OP(=O)(OCCCl)OCCCl)ccc12 | inactive
CCCC(C)C1(CC)C(=O)N=C(S)NC1=O (stereo not drawn) | inactive
C=CCN1CC[C@]23CCCC[C@H]2[C@H]1Cc1ccc(O)cc13 | inactive
CN1C(=O)[C@@H](NC(=O)c2cc3ccccc3[nH]2)N=C(c2ccccc2)c2ccccc21 | inactive
CCC1(c2ccccc2)CCC(=O)NC1=O (stereo not drawn) | inactive
COCC(=O)N(c1c(C)cccc1C)C(C)C(=O)OC (stereo not drawn) | inactive
c1cc2c(c(N3CCNCC3)c1)OCCO2 | inactive
CC(Cc1ccccc1)NCc1ccccc1Cl (stereo not drawn) | inactive
NCc1cccnc1 | inactive
COP(=S)(OC)Oc1ccc(Sc2ccc(OP(=S)(OC)OC)cc2)cc1 | inactive
C#C[C@]1(O)C=C[C@H]2[C@@H]3CCC4=CC(=O)CC[C@@H]4[C@H]3CC[C@@]21CC | inactive

Compound | Potency
CCC(=O)O[C@H]1CC[C@H]2[C@@H]3CCC4=CC(=O)CC[C@]4(C)[C@H]3CC[C@]12C | inactive
Oc1ccc2[nH]cc(CCCCN3CC=C(c4ccccc4)CC3)c2c1 | inactive
CC[n+]1c(-c2ccccc2)c2cc(N)ccc2c2ccc(N)cc21 | inactive
COP(=O)(OC)OC=C(Cl)Cl | inactive
NC(=O)OCCCc1ccccc1 | inactive
O=C(NC(=O)c1c(F)cccc1F)Nc1cc(Cl)c(OC(F)(F)C(F)C(F)(F)F)cc1Cl (stereo not drawn) | inactive
O=C(O)c1nn(Cc2ccc(Cl)cc2Cl)c2ccccc12 | inactive
O=C(CCCN1CCC(n2c(=O)[nH]c3ccccc32)CC1)c1ccc(F)cc1 | inactive
Clc1ccc(CSC(Cn2ccnc2)c2ccc(Cl)cc2Cl)cc1 (stereo not drawn) | inactive
C=CCOC(Cn1ccnc1)c1ccc(Cl)cc1Cl (stereo not drawn) | inactive
CCNc1nc(Cl)nc(NCC)n1 | inactive
C#C[C@]1(O)CC[C@H]2[C@@H]3CCC4=CC(=O)CCC4=C3C=C[C@@]21CC | inactive
CCN(CC)CCOC(=O)C(C)(c1ccccc1)c1ccccc1 | inactive
C[C@@H]1CC[C@H]2[C@@H](C)C(=O)O[C@@H]3O[C@@]4(C)CC[C@@H]1[C@]32OO4 | inactive
C[C@H]1C(=O)O[C@@H]2CCN3CC=C(COC(=O)[C@](C)(O)[C@]1(C)O)[C@H]23 | inactive
CCN(Cc1ccc(Cl)nc1)/C(=C/[N+](=O)[O-])NC | inactive
O=C1NCN(c2ccccc2)C12CCN(CCCOc1ccc(F)cc1)CC2 | inactive
CC[C@]1(O)CC[C@H]2[C@@H]3CCC4=CCCC[C@@H]4[C@H]3CC[C@@]21C | inactive
CC1=C2[C@H]3OC(=O)[C@@H](C)[C@@H]3CC[C@@]2(C)C=CC1=O | inactive
